For some of these results: Entries with a potency or affinity are not part of this list. The source made the active and inactive calls.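 How the source made its calls, unless noted: active means signal rise over 3 SD above mean of control wells given weak agonist, in both repeats and first screen; inactive means the rest.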
Assays:
[1] = system: TRPC4 beta (transient receptor potential cation channel C4), mouse; test: TRPC4 cation channel opening, retest – cell-based, Fluo4 calcium, HEK293 TRPC4beta/mu-opioid, duplicates, 10 µM, confirmation (AID 2426;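 active means fluorescence ratio normalized to control raised more than 50% in primary screen plus both repeat runs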;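 on activation: percent rise of integrated ratio over buffer wells lacking compound which define 0%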); conditions: Fluo4 calcium fluorescence, at 10 µM; active compounds read high
[2] = system: transient receptor potential cation channel C4 beta (TRPC4), mouse; test: TRPC4 cation channel opening, second retest – cell-based, second round, Fluo4, HEK293 TRPC4beta/mu-opioid, 1 µM, confirmation (AID 2461;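 active means primary screen active and over 50% activation in each of two duplicate runs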;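 on activation: 0% = wells without test compound as baseline of integrated fluorescence ratio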); conditions: Fluo4 calcium fluorescence, at 1 µM; active compounds read high
[3] = system: TRPC4 (transient receptor potential cation channel C4 beta), mouse; test: potentiation of DAMGO EC20 TRPC4 response – cell-based, second round, Fluo-4, HEK293 TRPC4beta/mu-opioid, 1 µM, confirmation (AID 2554;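 active means primary screen hit whose fluorescence ratio, in both repeats, exceeds the weak agonist control mean by 3 SD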); conditions: DAMGO EC20, Fluo-4 calcium flux, at 1 µM; active compounds read high
[4] = system: TRPC4 beta (transient receptor potential cation channel C4), mouse; test: potentiation of DAMGO EC20 TRPC4 response – cell-based, Fluo-4, HEK293 TRPC4beta/mu-opioid, confirmation (AID 2555;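 active means primary screen hit whose calcium fluorescence ratio, in both repeats, exceeds the weak agonist control mean by 3 SD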); conditions: DAMGO EC20, Fluo-4 calcium flux, at 10 µM; active compounds read high
[5] = molecular target: Short transient receptor potential channel 4 (Mus musculus) (UniProt Q9QUQ5); test: blockers of DAMGO-evoked TRPC4 calcium flux – cell-based, Fluo4, HEK293 TRPC4beta/mu-opioid, confirmation (AID 2636;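 active means calcium signal cut by more than 3 SD below the full-agonist control yet still positive, in both repeats and the earlier primary screen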); conditions: at 10 µM; active compounds read high
[6] = molecular target: Short transient receptor potential channel 4 (Mus musculus) (UniProt Q9QUQ5); test: blockers of DAMGO-evoked TRPC4 calcium flux – cell-based, second round, Fluo4, HEK293 TRPC4beta/mu-opioid, 1 µM, confirmation (AID 2637;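 active means calcium signal ratio cut to more than 3 SD under the fully stimulated control mean yet still positive, in both repeats and the primary screen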); conditions: at 1 µM; active compounds read high
[7] = molecular target: Short transient receptor potential channel 4 (Mus musculus) (UniProt Q9QUQ5); test: potentiation of DAMGO-evoked TRPC4 calcium signal – cell-based, HEK293 TRPC4/mu-opioid, Fluo-4 calcium, EC20 DAMGO, dose response (AID 434941;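 active means earlier screen potentiator hit that boosts the TRPC4 ion channel at some dose, with a dose response; inactive means no potentiation, no dose response, or not a prior hit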;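 further: calcium entry triggered by an EC20 dose of DAMGO at the co-expressed mu-opioid receptor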)
[8] = molecular target: Short transient receptor potential channel 4 (Mus musculus) (UniProt Q9QUQ5); test: block of DAMGO-driven TRPC4 calcium entry – cell-based, HEK293 TRPC4/mu-opioid, Fluo-4 calcium, dose response (AID 434942;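 active means primary screen inhibitor hit that blocks the TRPC4 channel at some tested dose, yielding a dose curve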)
[9] = molecular target: Short transient receptor potential channel 6 (Mus musculus) (UniProt Q61143); test: TRPC6 blockade by TRPC4 inhibitor hits – cell-based, HEK293, membrane potential dye, duplicate, selectivity assay for TRPC4 inhibitor project, confirmation (AID 434948;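 active means active in primary screen and both duplicates, each dropping signal beyond three positive-control SD with fluorescence still positive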); conditions: HEK293 TRPC6, membrane potential dye fluorescence, at 10 µM, stimulated with maximal-effect acetylcholine; active compounds read high
[10] = molecular target: Short transient receptor potential channel 6 (Mus musculus) (UniProt Q61143); test: TRPC6 opening by TRPC4 activator hits – cell-based, HEK293, membrane potential dye, duplicate, selectivity assay for TRPC4 activator project, confirmation (AID 434950;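 active means membrane potential signal rise above negative control mean plus 3 SD in both duplicates, also active in the earlier TRPC4 screen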;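 on activation: 0% = buffer only wells and 100% = acetylcholine maximal-effect wells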); conditions: HEK293 TRPC6, membrane potential fluorescence, at 10 µM; activation: active compounds read high; outcome: activation
[11] = molecular target: Short transient receptor potential channel 6 (Mus musculus) (UniProt Q61143); test: positive modulators of mouse TRPC6 channel – HEK293 cells, membrane potential dye, duplicate, selectivity assay for TRPC4 potentiator project, confirmation (AID 434952;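 active means compound raising the membrane signal above positive-control mean plus 3 SD in both repeats, and a primary screen hit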); conditions: HEK293 TRPC6, membrane potential dye fluorescence, at 10 µM, maximal acetylcholine added after compound; active compounds read high
[12] = molecular target: Short transient receptor potential channel 4 (Mus musculus) (UniProt Q9QUQ5); test: calcium flux activators in TRPC4/5HT1a cells, counter-screen for TRPC4 activator project, cell-based, second counter screen, HEK293 TRPC4/5HT1a, Fluo-4 (AID 434977;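 active means calcium signal rise above buffer-control mean plus 5 SD in both duplicates, and also a hit in the primary screen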;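 on activation: plate controls were assay buffer for no effect and maximal serotonin response for full effect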); conditions: Fluo-4 calcium flux, at 10 µM; active compounds read high
[13] = serotonin-gated TRPC4 signal block – cell-based, second counter screen, HEK293 TRPC4/5HT1a, Fluo-4, counter-screen for TRPC4 inhibitor project, confirmation (AID 434978;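 active means primary screen active whose calcium signal fell more than 3 SD beyond the full-serotonin control mean in both duplicate plates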;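 further: serotonin given first at submaximal then at maximal dose after compound preincubation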); conditions: Fluo-4 calcium flux, at 10 µM, serotonin added to trigger calcium flux; active compounds read high
[14] = system: TRPC4 (mouse), co-expressed with 5HT1a in HEK293; test: enhancement of serotonin-evoked TRPC4 response – cell-based, second counter screen, HEK293 TRPC4/5HT1a, Fluo-4, counter-screen for TRPC4 potentiator project, confirmation (AID 434979); conditions: Fluo-4 calcium flux, at 10 µM, serotonin added at its EC20 dose; active compounds read high
[15] = nonspecific calcium rise without TRPC4 – cell-based, HEK293 mu-opioid receptor line, counter-screen for TRPC4 activator project, confirmation (AID 449723;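 active means hit in primary screen, with calcium signal over 5 SD above buffer well mean in both duplicates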;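 further: counter screen cells carry the mu-opioid receptor alone and lack TRPC4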); conditions: HEK293 mu-opioid cells, Fluo-4 calcium fluorescence, at 10 µM; active compounds read high
[16] = nonspecific potentiation of DAMGO calcium response – cell-based, HEK293 mu-opioid receptor line, counter-screen for TRPC4 allosteric potentiator project, confirmation (AID 449724;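 active means calcium signal rise more than 3 SD above the low-dose agonist control mean, in both duplicate plates and the primary screen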); conditions: HEK293 mu-opioid receptor cells, Fluo-4 calcium flux, at 10 µM, compound added before EC20 DAMGO stimulus; active compounds read high

Chain of Short transient receptor potential channel 6 (Mus musculus) (Q61143 whole entry, looked up): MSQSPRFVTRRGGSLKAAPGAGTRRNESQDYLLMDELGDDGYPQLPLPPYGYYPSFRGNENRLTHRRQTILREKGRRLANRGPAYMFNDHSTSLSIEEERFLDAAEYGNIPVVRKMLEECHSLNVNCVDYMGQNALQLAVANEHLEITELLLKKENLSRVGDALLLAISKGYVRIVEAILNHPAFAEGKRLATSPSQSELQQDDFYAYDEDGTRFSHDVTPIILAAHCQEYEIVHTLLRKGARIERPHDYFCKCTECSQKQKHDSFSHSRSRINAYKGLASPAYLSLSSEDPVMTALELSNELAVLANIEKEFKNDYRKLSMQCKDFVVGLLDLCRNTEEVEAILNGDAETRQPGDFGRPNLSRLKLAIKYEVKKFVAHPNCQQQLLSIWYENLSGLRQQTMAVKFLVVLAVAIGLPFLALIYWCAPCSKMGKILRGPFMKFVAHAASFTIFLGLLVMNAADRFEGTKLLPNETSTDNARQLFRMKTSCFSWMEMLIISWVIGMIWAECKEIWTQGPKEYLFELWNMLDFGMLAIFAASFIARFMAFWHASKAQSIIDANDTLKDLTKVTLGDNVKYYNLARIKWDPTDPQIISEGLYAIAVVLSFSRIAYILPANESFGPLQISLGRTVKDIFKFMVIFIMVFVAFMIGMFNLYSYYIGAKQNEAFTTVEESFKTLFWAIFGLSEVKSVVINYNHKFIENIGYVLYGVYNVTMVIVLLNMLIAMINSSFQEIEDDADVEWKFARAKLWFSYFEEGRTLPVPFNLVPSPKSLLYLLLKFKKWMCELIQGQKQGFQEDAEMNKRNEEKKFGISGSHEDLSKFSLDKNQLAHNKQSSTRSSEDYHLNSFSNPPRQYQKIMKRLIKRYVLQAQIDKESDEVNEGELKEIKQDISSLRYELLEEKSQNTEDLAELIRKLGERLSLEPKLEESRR
Chain of Short transient receptor potential channel 4 (Mus musculus) (Q9QUQ5 whole entry, looked up): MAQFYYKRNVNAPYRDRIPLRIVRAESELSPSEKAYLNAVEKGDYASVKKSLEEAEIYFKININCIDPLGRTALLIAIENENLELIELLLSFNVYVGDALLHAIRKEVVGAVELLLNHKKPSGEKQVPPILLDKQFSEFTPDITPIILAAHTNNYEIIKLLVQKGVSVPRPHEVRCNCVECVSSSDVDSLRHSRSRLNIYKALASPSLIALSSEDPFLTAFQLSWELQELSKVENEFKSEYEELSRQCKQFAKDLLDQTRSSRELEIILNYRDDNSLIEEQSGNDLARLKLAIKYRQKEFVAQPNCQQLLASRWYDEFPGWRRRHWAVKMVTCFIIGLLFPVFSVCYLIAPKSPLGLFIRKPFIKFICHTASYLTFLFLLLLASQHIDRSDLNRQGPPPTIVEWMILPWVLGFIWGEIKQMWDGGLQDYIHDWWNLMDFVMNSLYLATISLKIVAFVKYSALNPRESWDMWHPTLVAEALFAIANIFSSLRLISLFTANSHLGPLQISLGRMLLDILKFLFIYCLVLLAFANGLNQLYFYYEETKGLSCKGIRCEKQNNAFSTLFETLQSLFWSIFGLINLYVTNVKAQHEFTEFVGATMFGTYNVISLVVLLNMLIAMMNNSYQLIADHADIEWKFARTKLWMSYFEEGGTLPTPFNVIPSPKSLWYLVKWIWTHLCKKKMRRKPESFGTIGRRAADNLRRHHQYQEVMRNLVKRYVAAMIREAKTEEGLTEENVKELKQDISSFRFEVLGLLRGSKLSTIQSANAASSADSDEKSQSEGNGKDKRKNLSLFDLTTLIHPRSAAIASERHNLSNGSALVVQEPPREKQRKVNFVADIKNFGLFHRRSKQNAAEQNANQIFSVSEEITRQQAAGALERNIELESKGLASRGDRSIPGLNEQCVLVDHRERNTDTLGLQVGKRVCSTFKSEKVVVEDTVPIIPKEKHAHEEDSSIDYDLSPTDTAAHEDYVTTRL

Cc1cccc(OCCOCCN2CCNCC2)c1C
inactive: outcome [3] | outcome [4] | outcome [5] | outcome [6] | outcome [7] | outcome [8] | outcome [9] | outcome [11] | outcome [13] | outcome [14] | outcome [15] | outcome [16]
active: activation [1] 167% | activation [2] 69% | activation [10] 35% | activation [12] 65.6%

COCCCn1c(N)c(-c2nc3ccccc3n2C)c2nc3ccccc3nc21
active: activation [10] 137% | activation [12] 27.5% | activation [15] 16.7%
inactive: outcome [1] | outcome [2] | outcome [3] | outcome [4] | outcome [5] | outcome [6] | outcome [7] | outcome [8] | outcome [9] | outcome [11] | outcome [13] | outcome [14] | outcome [16]

COC(=O)NCC(c1ccc2c(c1)OCO2)N1CCN(c2ccccc2)CC1 (centres undefined)
active: activation [1] 201% | activation [2] 99% | activation [10] 33%
inactive: outcome [3] | outcome [4] | outcome [5] | outcome [6] | outcome [7] | outcome [8] | outcome [9] | outcome [11] | outcome [12] | outcome [13] | outcome [14] | outcome [15] | outcome [16]

O=C(NCC(c1cccs1)N1CCOCC1)c1ccc(Cl)c([N+](=O)[O-])c1 (centres undefined)
inactive: outcome [2] | outcome [3] | outcome [4] | outcome [5] | outcome [6] | outcome [7] | outcome [8] | outcome [9] | outcome [10] | outcome [11] | outcome [13] | outcome [14] | outcome [15] | outcome [16]
active: activation [1] 135% | activation [12] 21.6%

CC(C)(C)[C@H]1C=C(C(=O)NCc2ccccc2)O[C@@H](OCc2ccc(CO)cc2)C1
inactive: outcome [2] | outcome [3] | outcome [4] | outcome [5] | outcome [6] | outcome [7] | outcome [8] | outcome [9] | outcome [11] | outcome [12] | outcome [13] | outcome [14] | outcome [15] | outcome [16]
active: activation [1] 68% | activation [10] 24.5%

COc1c(C)cc(C(=O)C2CCCN(Cc3cccc4nccnc34)C2)cc1C (centres undefined)
active: activation [1] 108% | activation [10] 24% | activation [12] 37.7%
inactive: outcome [2] | outcome [3] | outcome [4] | outcome [5] | outcome [6] | outcome [7] | outcome [8] | outcome [9] | outcome [11] | outcome [13] | outcome [14] | outcome [15] | outcome [16]

Cc1ccc(-c2nn(-c3cccc(F)c3)cc2CNCc2cccnc2)o1
inactive: outcome [2] | outcome [3] | outcome [4] | outcome [5] | outcome [6] | outcome [7] | outcome [8] | outcome [9] | outcome [10] | outcome [11] | outcome [12] | outcome [13] | outcome [14] | outcome [15] | outcome [16]
active: activation [1] 100%

Cc1cc(CSC(=N)N)c(CSC(=N)N)cc1C
inactive: outcome [3] | outcome [4] | outcome [5] | outcome [6] | outcome [7] | outcome [8] | outcome [9] | outcome [10] | outcome [11] | outcome [13] | outcome [14] | outcome [15] | outcome [16]
active: activation [1] 178% | activation [2] 67% | activation [12] 46%

COc1ccc(C(CNC(=O)/C=C/c2c(Cl)nc3ccccn23)N(C)C)cc1 (centres undefined)
inactive: outcome [3] | outcome [4] | outcome [5] | outcome [6] | outcome [7] | outcome [8] | outcome [9] | outcome [11] | outcome [13] | outcome [14] | outcome [15] | outcome [16]
active: activation [1] 268% | activation [2] 153% | activation [10] 41% | activation [12] 7.37%

O=C(NC1CCN(Cc2ccccc2)CC1)C12CC3CC(CC(C3)C1)C2
active: activation [1] 166% | activation [10] 54% | activation [12] 61.6%
inactive: outcome [2] | outcome [3] | outcome [4] | outcome [5] | outcome [6] | outcome [7] | outcome [8] | outcome [9] | outcome [11] | outcome [13] | outcome [14] | outcome [15] | outcome [16]

O=C(NC1CC1)C1=C[C@H](c2csc3ccccc23)C[C@H](OCc2ccc(CO)cc2)O1
active: activation [10] 35.5%
inactive: outcome [1] | outcome [2] | outcome [3] | outcome [4] | outcome [5] | outcome [6] | outcome [7] | outcome [8] | outcome [9] | outcome [11] | outcome [12] | outcome [13] | outcome [14] | outcome [15] | outcome [16]

Fc1ccc(-c2nn(-c3ccccc3)cc2CNCc2ccccc2)cc1
inactive: outcome [1] | outcome [2] | outcome [3] | outcome [4] | outcome [5] | outcome [6] | outcome [7] | outcome [8] | outcome [9] | outcome [10] | outcome [11] | outcome [12] | outcome [13] | outcome [14] | outcome [15] | outcome [16]

CCOC(=O)C1(Cc2ccccc2)CCN(Cc2cn[nH]c2-c2ccccc2)CC1
inactive: outcome [2] | outcome [3] | outcome [4] | outcome [5] | outcome [6] | outcome [7] | outcome [8] | outcome [9] | outcome [11] | outcome [12] | outcome [13] | outcome [14] | outcome [15] | outcome [16]
active: activation [1] 192% | activation [10] 76%

CCN1CCN(c2ncnc3sc(C)c(-c4ccccc4)c23)CC1
inactive: outcome [2] | outcome [3] | outcome [4] | outcome [5] | outcome [6] | outcome [7] | outcome [8] | outcome [9] | outcome [10] | outcome [11] | outcome [12] | outcome [13] | outcome [14] | outcome [15] | outcome [16]
active: activation [1] 107%

COc1ccc(Cl)cc1C(=O)Nc1ccccc1N1CCN(C)CC1
inactive: outcome [2] | outcome [3] | outcome [4] | outcome [5] | outcome [6] | outcome [7] | outcome [8] | outcome [9] | outcome [10] | outcome [11] | outcome [13] | outcome [14] | outcome [15] | outcome [16]
active: activation [1] 120% | activation [12] 16%

O=[N+]([O-])c1cc(C(F)(F)F)ccc1N1CCCNCC1
active: activation [1] 77% | potentiation [3] 21% | potentiation [4] 26% | activation [12] 30.2% | potentiation [14] 30.6%
inactive: outcome [2] | outcome [5] | outcome [6] | outcome [7] | outcome [8] | outcome [9] | outcome [10] | outcome [11] | outcome [13] | outcome [15] | outcome [16]

O=C(O)C1C2C=CC(C2)C1C(=O)NC1CCN(Cc2ccccc2)CC1 (centres undefined)
inactive: outcome [2] | outcome [3] | outcome [4] | outcome [5] | outcome [6] | outcome [7] | outcome [8] | outcome [9] | outcome [11] | outcome [13] | outcome [14] | outcome [15] | outcome [16]
active: activation [1] 155% | activation [10] 32% | activation [12] 44.3%

Cc1sc2ncnc(NCC(c3ccco3)N3CCCC3)c2c1C (centres undefined)
inactive: outcome [3] | outcome [4] | outcome [5] | outcome [6] | outcome [7] | outcome [8] | outcome [9] | outcome [10] | outcome [11] | outcome [13] | outcome [14] | outcome [15] | outcome [16]
active: activation [1] 143% | activation [2] 178% | activation [12] 78.8%

CC(Nc1nc(N2CCNCC2)nc2ccccc12)c1ccccc1 (centres undefined)
inactive: outcome [1] | outcome [2] | outcome [3] | outcome [4] | outcome [5] | outcome [6] | outcome [7] | outcome [8] | outcome [9] | outcome [10] | outcome [11] | outcome [13] | outcome [14] | outcome [15] | outcome [16]
active: activation [12] 16.7%

Source: PubChem BioAssay
